Experimental data published in PubChem BioAssay AID504329 (Southern Research Specialized Biocontainment Screening …, 2011).
The campaign covered roughly 340,000 compounds. About 1,000 (0.29%) were called active. Cut-off read from the data, not from the text of the source: inconclusive = inhibition above about 27% without an active follow-up result; inactive = below that. The list is a sample of the results. Potency and affinity values are given separately.

test: NS1A inhibition, H1N1 influenza, cell based functional assay (AID 504329); settings: percent inhibition, at 12.5 µM, stronger effect = higher value

SMILES	inhibition
CNc1c([N+](=O)[O-])cnn1-c1ccccc1Cl	-8.09% (inactive)
COc1ccccc1-n1cc2c([N+](=O)[O-])cc([N+](=O)[O-])cc2n1	41.1% (inactive)
COc1ccc(C(=O)Nc2nc(-c3ccc([N+](=O)[O-])cc3)c(-c3ccc(OC)cc3)s2)cc1	-6.06% (inactive)
Nc1nn(-c2ccccc2)nc1C(=O)OCc1ccccc1F	1.7% (inactive)
CC(=O)c1sc(NC(=O)c2ccc(Cl)cc2)nc1C	0.95% (inactive)
CC1CN(c2ccc([N+](=O)[O-])cc2C(=O)N2CCOCC2)CC(C)N1 (stereo unspecified)	-4.9% (inactive)
CC(=O)Nc1cccc(NC(=O)CSc2nnc3ccc(-c4cccnc4)nn23)c1	2.74% (inactive)
CCOc1ccc2c(c1)-c1c(ssc1=S)C(C)(C)N2	21.5% (inactive)
CC1(C)Nc2ccc(O)cc2-c2c1ssc2=S	19% (inactive)
CC1CCCN(C(=O)CNC(=O)c2cccs2)C1 (stereo unspecified)	-11.6% (inactive)
O=Cc1ccc(Cl)c(Cl)c1	-13.3% (inactive)
COc1ccc(C)cc1NCC(=O)Nc1ccc(C(C)(C)C)cc1	-0.26% (inactive)
O=C(COc1cccc2ccccc12)N1CCN(c2ccccn2)CC1	0.39% (inactive)
O=C(CSc1nccc2ccccc12)N1CCN(c2ccccn2)CC1	9.51% (inactive)
Cc1cccc(OCC(=O)NCC(=O)N/N=C/c2cc(Br)ccc2OCc2ccccc2)c1	9.61% (inactive)
COc1cc(O)c(C(CCN2CCCC2)c2ccc(N(C)C)cc2)c(OC)c1 (stereo unspecified)	26.1% (inactive)
COc1ccc(C(CCN2CCN(c3ccccc3)CC2)c2c(O)cc(OC)cc2OC)cc1 (stereo unspecified)	15.3% (inactive)
COc1cc(OC)c2ccc(=O)oc2c1C(CCN1CCCCC1)c1ccc(N(C)C)cc1 (stereo unspecified)	9.04% (inactive)
COc1cc(OC)c2ccc(=O)oc2c1C(CCN1CCCC1)c1ccc(N(C)C)cc1 (stereo unspecified)	21.8% (inactive)
NC(=O)CCN1CCN(C(=O)c2ccc3nc(Cc4cccc(Cl)c4)oc3c2)CC1	-5.64% (inactive)
CCOC(=O)c1c(NC(=O)COC(=O)Cc2n[nH]c(=O)c3ccccc23)sc(C(=O)N(C)C)c1C	-4.28% (inactive)
O=[N+]([O-])c1ccc(N/N=C/c2c[nH]c3ccccc23)cc1	7.03% (inactive)
CCOc1ccccc1/C=N/Nc1ccccc1[N+](=O)[O-]	28.9% (inactive)
O=[N+]([O-])c1ccccc1N/N=C\c1ccccc1Cl	1.01% (inactive)

SMILES	inhibition
CCCOc1ccc(/C=N/Nc2ccccc2[N+](=O)[O-])c(O)c1	3.15% (inactive)
CCCOc1ccc(/C=N/Nc2ccc(C(=O)O)cc2)c(OCCC)c1	10.8% (inactive)
COc1ccccc1/C=N\Nc1ccccc1[N+](=O)[O-]	9.18% (inactive)
Cc1cccc(NC(=O)Cn2nc(-c3ccco3)ccc2=O)c1C	0.81% (inactive)
COC(C[C@H](O)C[C@@H](O)[C@H](C)OCc1ccccc1)OC	-2.93% (inactive)
CCCCOCCCNC(=S)Nc1ccc(S(=O)(=O)N2CCOCC2)cc1	0.29% (inactive)
CCCCC1=C(C(=O)OCC)C(C(=O)OCC)Oc2ccccc21 (stereo unspecified)	-8.03% (inactive)
COc1ccc(CN(CC(=O)NCc2ccccc2)C(=O)CCC(=O)Nc2ccccn2)cc1	-6.86% (inactive)
C/C=C(\C)CN1CCC(n2nccc2NC(=O)CCCc2ccccc2)CC1	-5.21% (inactive)
CCCN(CC(=O)Nc1ccccc1C)C(=O)c1ccc(=O)n(Cc2ccccc2)n1	5.93% (inactive)
CN(C)N1C(N)=C(C#N)C(c2cccnc2)C2=C1CCCC2=O (stereo unspecified)	0.98% (inactive)
COc1ccc(Cl)cc1NS(=O)(=O)c1cn(C)nc1C	-6.95% (inactive)
Cc1c(C)n(Cc2ccccc2)c2ccc(C(=O)OCCN(C)C)cc12	18.7% (inactive)
Cc1c(C)n(CCN(C)C)c2ccc(C(=O)OCCN(C)C)cc12	-4.19% (inactive)
CCn1ccnc1CN(C)Cc1cn(-c2cc(C)ccc2C)nc1-c1ccccc1	7.7% (inactive)
Cc1ccc(C)c(-n2cc(CNCCCn3cccn3)c(-c3ccccc3)n2)c1	-27.8% (inactive)
CCOC(=O)C1(C(=O)OCC)NC(=O)CC1C (stereo unspecified)	1.41% (inactive)
C/C(=N\NC(=O)c1cc(C)nc2ccccc12)c1ccncc1	7.15% (inactive)
C/C(=N\NC(=O)c1cc(C)nc2ccccc12)c1ccco1	-1.27% (inactive)
NNC(=O)c1cc(-c2cccs2)nc2ccccc12	25.3% (inactive)
O=C(N/N=C/c1ccc2ncccc2c1)c1cc(-c2cccs2)nc2ccccc12	-4.78% (inactive)
COc1ccc(CC(=O)Nc2nc(-c3ccncc3)cs2)cc1	3.49% (inactive)
Cc1nn(-c2ccccc2)c(N2CCCC2)c1/C=N/NC(=O)c1ccccc1O	-10.1% (inactive)
O=C(Oc1ccc(/C=N/NC(=O)c2ccccc2O)cc1)c1ccccc1	1.64% (inactive)

SMILES	inhibition
CCOC(=O)C1CCCN(C(=O)C2CCN(Cc3nc(-c4ccc(Cl)cc4)oc3C)CC2)C1 (stereo unspecified)	-0.69% (inactive)
COC(=O)c1ccc(COc2ncnc3ccccc23)o1	2.36% (inactive)
CC1=C/C(=C(/c2ccc(O)c(C)c2)c2ccccc2S(=O)(=O)O)C=CC1=O	12.6% (inactive)
CC1=C/C(=C(\c2ccc(O)c(C)c2)c2ccccc2S(=O)(=O)O)C=CC1=O	-2.96% (inactive)
O=[N+]([O-])c1ccc(N2CCOCC2)c([N+](=O)[O-])c1	4.03% (inactive)
O=[N+]([O-])c1ccc([N+](=O)[O-])c(Nc2ccc(N3CCOCC3)cc2)c1	-0.167% (inactive)
NC(=O)c1ccccc1N/C=C/C(=O)c1ccccc1	1.83% (inactive)
COc1ccc(Cn2c(=O)[nH]c3cc(C(=O)N4CCN(c5ccc(OC)cc5)CC4)ccc3c2=O)cc1	-8.57% (inactive)
Cc1ccc(NC(=O)COC(=O)Cn2ccc(C(F)(F)F)n2)cc1Cl	0.4% (inactive)
CN=c1scc(-c2ccco2)n1/N=C/c1ccc(O)c(O)c1	19.1% (inactive)
CCN=c1scc(-c2ccco2)n1/N=C/c1ccc(OC)c(O)c1	28.8% (inactive)
CN(CC(=O)Nc1ccccc1Cl)C(=O)C1CCN(C(=O)c2ccc(F)cc2)CC1	-9.67% (inactive)
Cc1cc(C(=O)Nc2cccc(S(=O)(=O)N3CCOCC3)c2)c2ccccc2n1	-7.61% (inactive)
O=C(C[n+]1ccccc1)N/N=C/c1ccc(Br)cc1	3.75% (inactive)
O=C(Cc1ccccc1)N/N=C/c1cc(Br)cc(Br)c1O	-3.61% (inactive)
O=C(C[n+]1ccccc1)N/N=C/c1cc(Br)ccc1F	2.1% (inactive)
COc1ccc(Br)cc1/C=N/NC(=O)C[n+]1ccccc1	-3.17% (inactive)
O=S(=O)(NN1CCOCC1)c1ccc(Br)cc1	-5.55% (inactive)
COc1ccc(/C=N/NC(=O)C2c3ccccc3-c3ccccc32)cc1	1.63% (inactive)
O=C(NNC(=O)c1ccccc1Cl)c1ccccc1Cl	-1.97% (inactive)
COc1ccc(/C=C2/C(=O)NC(=S)N(C3CC3)C2=O)cc1CN1C(=O)c2ccccc2C1=O	-5.91% (inactive)
O=C(NNC(=O)C1CC=CCC1)c1ccccc1Cl (stereo unspecified)	-13.4% (inactive)
Cc1ccccc1SCC(=O)NNC(=O)c1ccccc1O	-9.27% (inactive)
CCOC(=O)C1CCN(/C=C2\C(=O)NC(=S)N(CC)C2=O)CC1	1.72% (inactive)

SMILES	inhibition
Cc1ccc(/C=C2\C(=O)NC(=S)N(c3ccccc3F)C2=O)s1	-6.98% (inactive)
O=C1/C(=C/c2cccs2)NC(=S)N1C1CC1	25.9% (inactive)
CCNC(=S)NNC(=O)c1ccncc1	-6.57% (inactive)
Cc1cccc(NC(=O)COc2ccc(/C=N\n3cnnc3)cc2)c1	-2.09% (inactive)
CS(=O)(=O)N1CCN(C(=O)Cc2ccc(Br)cc2)CC1	-21.4% (inactive)
O=C(O)/C=C/c1cn(-c2ccccc2)nc1-c1ccccc1	-7.13% (inactive)
CCOc1ccc(C(C(=O)NC2CCCCC2)N(C(=O)c2ccccn2)c2cccnc2)cc1 (stereo unspecified)	-3.97% (inactive)
CCCCCCCCNc1nc(Cl)nc(NCc2ccco2)n1	-0.33% (inactive)
O=C(O)c1ccccc1NS(=O)(=O)c1cccc2nsnc12	-1.24% (inactive)
O=C(NNC(=S)NC1CCCCC1)c1ccccc1O	5.32% (inactive)
O=C(N/N=C/c1c(O)n(C2CCCCC2)c(=S)[nH]c1=O)c1ccccc1O	-5.43% (inactive)
Cn1nccc1C(=O)Nc1sc2c(c1C(N)=O)CCCC2	-3.24% (inactive)
Oc1cc2c(cc1CN1CCc3ccccc3C1)OCO2	13.1% (inactive)
Oc1ccc(CNc2ccccc2)c2cccnc12	10.6% (inactive)
O=c1oc2ccccc2c(O)c1Cc1cc(Cl)c2cccnc2c1O	-5.95% (inactive)
Oc1ccc(CNc2ccccc2F)c2cccnc12	12.8% (inactive)
O=C(Oc1c(CN2CCOCC2)cc(Cl)c2cccnc12)c1ccc(F)cc1	5.6% (inactive)
Oc1c(I)cc(Cl)c2cccnc12	-16.7% (inactive)
CN1CCN(Cc2cc(Cl)c3cccnc3c2OC(=O)c2cccs2)CC1	-0.27% (inactive)
Oc1ccc(CNc2ccc(F)cc2)c2cccnc12	28.1% (inactive)
CC(=O)OCC(=O)c1ccc2ccn(C(C)=O)c2c1	2.53% (inactive)
c1ccc(CN(Cc2cccs2)C(c2cccs2)c2nnnn2C2CCCC2)cc1 (stereo unspecified)	4.12% (inactive)
CSc1cc(-c2ccc(Cl)cc2)c(C(=O)N2CCCC2)s1	-3.23% (inactive)
O=S(=O)(c1cc(F)ccc1F)N1CCN(C2CCCCC2)CC1	0.25% (inactive)
